Experimental data as given in PubChem BioAssay (NCATS).
Records with an inconclusive call do not appear. A call without a number means that no potency is given here. The source made the active and inactive calls. The call rests on the fitted dose curve; in most records, active means well fitted cell-killing curve with a large enough effect in the repeat runs; inconclusive means weak or mixed curves, or effect the other way; inactive means flat fitted curve, though single readings scatter.

Assay: qHTS assay for small molecule antagonists of the retinoid-related orphan receptor gamma (ROR-gamma) signaling pathway - cell viability counter screen (AID 720652);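 further: compound exposure lasted 16 hr before ATP read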
Conditions: RORgamma reporter cell line viability counter screen; series mostly up to 92.2 µM
From the text: National Center for Advancing Translational Sciences [NCATS]
NIH Chemical Genomics Center [NCGC]
National Institutes of Environmental Health Sciences [NIEHS]
National Toxicology Program [NTP]
Nuclear steroid hormone receptors are involved in many biological processes including inflammatory responses, cell proliferation, and apoptosis. Environmental factors or compounds disrupting these nuclear receptor pathways and gene expression may promote susceptibility to immunotoxicants and autoimmune diseases. One important group of these expression factors are the retinoid-related orphan receptors. To assess compounds that may interfere with the retinoid-related orphan receptor gamma (ROR-gamma) transcription factor, a cell-based luciferase assay was used.
The CHO cell-based assay utilizes a TET-inducible ROR expression factor and ROR response element-LUC reporter gene. Reporter activity was induced using doxycycline and measured after 16hr incubation. Luminescence was read using Viewlux (PerkinElmer), where a decrease in reporter activity would show a decrease in luminescence. The cytotoxicity of the compounds against ROR response-Luc reporter gene cell line was quantified by measuring the intracellular ATP content.
1,000 cells in 4 uL/well were dispensed into white wall/solid bottom 1536-well plates using a Multidrop Combi (Thermo Scientific) dispenser. Following incubation at 37 C and 5% CO2 for 5 hr, 23 nL compound or DMSO vehicle were transferred by a pin tool, then the plates were treated with 1 ul doxycycline to induce reporter gene activity. After 16 hr incubation at 37 C and 5% CO2, 5 uL/well of CellTiter-Glo reagent (Promega) was then added to each plate using a Flying Reagent Dispenser and incubated at room temperature for 30 min. The luminescence intensity was quantified on a ViewLux plate reader (PerkinElmer).
Potency means the concentration at half of the fitted maximal effect.

Row | Structure (SMILES) | Potency
1 | CCC1(c2ccccc2)C(=O)NCNC1=O | inactive
2 | COc1ccc(CCN(C)CCCC(C#N)(c2ccc(OC)c(OC)c2)C(C)C)cc1OC (configuration not stated) | inactive
3 | NS(=O)(=O)c1cc2c(cc1Cl)NCNS2(=O)=O | inactive
4 | Cn1c(=O)c2c(ncn2C)n(C)c1=O | inactive
5 | NCCS(=O)(=O)O | inactive
6 | COc1cc2c(c(OC)c1OC)-c1ccc(OC)c(=O)cc1[C@@H](NC(C)=O)CC2 | inactive
7 | Cc1cn([C@H]2C=C[C@@H](CO)O2)c(=O)[nH]c1=O | inactive
8 | CC(C)NCC(O)c1ccc(O)c(O)c1 (configuration not stated) | inactive
9 | Cc1cn([C@H]2C[C@H](N=[N+]=[N-])[C@@H](CO)O2)c(=O)[nH]c1=O | inactive
10 | COc1ccc2[nH]cc(CCNC(C)=O)c2c1 | inactive
11 | Nc1c2c(nc3ccccc13)CCCC2 | inactive
12 | Nc1ccn([C@H]2CC[C@@H](CO)O2)c(=O)n1 | inactive
13 | COc1ccc2c(c1)c(CC(=O)O)c(C)n2C(=O)c1ccc(Cl)cc1 | inactive
14 | CC(C)C(=O)Nc1ccc([N+](=O)[O-])c(C(F)(F)F)c1 | inactive
15 | O=c1[nH]cc(F)c(=O)[nH]1 | inactive
16 | Clc1ccc(C(c2ccccc2Cl)C(Cl)Cl)cc1 (configuration not stated) | 59.6 µM (active)
17 | Cn1c(=O)c2[nH]cnc2n(C)c1=O | inactive
